TbPYK inhibitor: T. brucei pyruvate kinase inhibition; TbPYK enzyme, Kinase-Glo Plus ATP luminescence, 45 min; Potency, µM (top dose mostly 76.8 µM), for inactives: top-dose activity, negative = inhibition, usual class: inhibitors; actives 0.12% (n = 410,000); AID 624173; note: potency is the fitted concentration of half-maximal effect; % is set by controls: 0 for no effect and ±100 for the full control effect; nearly all actives have a fitted effect of over 50% in size
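ADP (130 uM final) triggers the TbPYK reaction after compound addition; incubation is 45 min at room temperature. Kinase-Glo Plus is then added and luminescence imaged. Normalized data are fitted to concentration-effect curves.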
Shiga inhibitor: blocks Shiga toxin action in Vero cells. actives 9.2% (n = 290,000). inhibition, % at 38.7 µM. AID 2315. Vero cells, Shiga toxin protein synthesis inhibition reporter; in the data active = inhibition mostly above about 28%, no sharp cut-off; inactive = mostly below about 43%; note: 0% is about no effect
LmPK inh: blocks Leishmania mexicana pyruvate kinase activity. purified LmPK, Kinase-Glo ATP luminescence, 1 h. Q27686. actives 0.37% (n = 290,000). AID 1721. Potency, µM (highest dose often 57.5 µM), inactives show top-dose activity change, negative = inhibition, actives largely listed as inhibitors; note: potency is the fitted concentration of half-maximal effect; % is set by controls: 0 for no effect and ±100 for the full control effect
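Kinase-Glo luminescence read after 1 h RT reaction of 0.1 nM LmPK with 0.5 mM PEP and 0.1 mM ADP. Activity scaled between uninhibited and enzyme-free controls.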
Cycloheximide cs: counter-screen for Shiga toxin inhibitors: cycloheximide protein synthesis inhibition | actives 12% (n = 300,000) | AID 2314 | cell reporter, cycloheximide protein synthesis inhibition counterscreen | max response, %; in the data active = max response mostly above about 13%, no sharp cut-off; inactive = mostly below about 14%; note: read at 38.3 µM for the half of the compounds with a filed dose; 0% is about no effect
FBPA Giardia inh: Giardia lamblia aldolase inhibition. Potency, µM (top dose mostly 59.6 µM), for the others: at the top dose activity, negative = inhibition, hits mostly inhibitors. A8B2U2. purified Giardia FBPA. actives 0.71% (n = 290,000); note: potency is the fitted concentration of half-maximal effect; % is set by controls: 0 for no effect and ±100 for the full control effect; nearly all actives have a fitted effect of over 55% in size
Target sequence (A8B2U2 whole entry, looked up): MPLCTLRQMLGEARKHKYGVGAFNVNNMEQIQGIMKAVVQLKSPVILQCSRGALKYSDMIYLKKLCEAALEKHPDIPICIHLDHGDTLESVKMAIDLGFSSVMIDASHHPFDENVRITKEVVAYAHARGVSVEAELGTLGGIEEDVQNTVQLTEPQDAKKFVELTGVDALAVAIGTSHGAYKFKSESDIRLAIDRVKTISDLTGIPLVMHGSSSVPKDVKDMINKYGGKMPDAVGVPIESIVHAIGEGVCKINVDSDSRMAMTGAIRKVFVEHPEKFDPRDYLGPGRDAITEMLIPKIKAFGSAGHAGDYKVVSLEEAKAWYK
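Giardia FBPA (40 nM reagent) was preincubated 10 min at RT with compound (up to 57.5 uM final), then substrate plus GAPDH/TPI/NAD/arsenate coupling system with diaphorase/resazurin was added; resorufin fluorescence (525/598 nm) was read after 20 min.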
RE007 growth inh: less growth of the S. pombe RE007 Vpr strain. AID 651644. actives 0.21% (n = 360,000). Potency, µM (highest dose often 92.2 µM), inactives show at the top dose activity change, negative = less growth, usual class: inhibitors. S. pombe RE007 Vpr strain, BacTiter-Glo ATP luminescence, 24 h; active = well fitted falling curve with a large enough effect; inconclusive = small, poorly fitted or top-dose-only effect; inactive = no such curve, though single readings can be large or run the other way; note: potency is the fitted concentration of half-maximal effect; % is set by controls: 0 for no effect and ±100 for the full control effect; nearly all actives have a fitted effect of over 50% in size
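Fission yeast RE007 carrying one integrated HIV-1 vpr copy, seeded at OD 0.01 in PMG+AL medium with 23 nL pinned compound. Grown 24 h at 30 degrees; viability read by BacTiter-Glo luminescence after 5 min.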
* = called active by the depositor; ? = inconclusive; . = no result shown. This is one part of a sample in which hits are shown more often than they occur. Unless noted, calls come from the whole dose curve; as a rule, active = well fitted curve in the direction sought with a large enough effect; inconclusive = small, poorly fitted or top-dose-only effect, or another doubt; inactive = no such curve, though single readings can be large; an effect the other way counts as inactive or inconclusive.

SMILES	TbPYK inhibitor	Shiga inhibitor	LmPK inh	Cycloheximide cs	FBPA Giardia inh	RE007 growth inh
Cc1ccc(CSCCNC(=O)/C=C/c2ccccc2Cl)cc1	4%	6	2%	32*	0%	2%
COc1ccc(NC(=O)c2cc3c(-c4ccc(OC)c(OC)c4)nn(C)c3s2)cc1OC	0%	100*	5%	51*	12%	-28%
COc1ccc(-c2noc(CCC(=O)NCc3ccc(OC)cc3OC)n2)cc1	1%	.	.	.	.	.
CC1CCN(CC(=O)N2CCc3ccccc32)CC1	0%	25	8%	17*	.	0%
NS(=O)(=O)c1ccc(CCNC(=O)c2ccc3ccccc3n2)cc1	0%	45*	0%	34*	-12%	16%
CC(/C=C/c1ccccc1)=N\NC(=S)NC(C)C	-6%	99*	4%	82*	0%	4%
C/C(=N\N=c1/sc2ccccc2n1C)c1ccc(N2CCOCC2)cc1	-2%	81	-9%	22*	-3%	-13%
CCC(C(=O)N1CCN(c2ncccn2)CC1)c1ccccc1 (configuration not stated)	-26%	15	3%	26*	4%	-6%
Cc1cc(C(=O)CSc2nnc(-c3ccccc3)o2)c(C)n1CC1COc2ccccc2O1 (configuration not stated)	-6%	39*	-1%	9	15%	2%
CCn1cc(S(=O)(=O)Nc2ccc3c(c2)OCCO3)cn1	0%	77*	-3%	76*	0%	25%
CC(C)N(CCO)C(=O)CCc1nnc(CCCc2ccccc2)o1	-3%	63*	-1%	39*	0%	-12%
Cc1ccc(OCCOc2cccc3ccc(C)nc23)c([N+](=O)[O-])c1	20%	51	0%	13	?	-20%
NS(=O)(=O)c1ccc(N/N=C/c2cn(-c3ccccc3)nc2-c2cccs2)c([N+](=O)[O-])c1	6%	7	-4%	6	7%	-8%
Cc1ccc(-n2c(C(C)C)nc3oc4ccccc4c(=O)c3c2=O)cc1	3%	63*	4%	29*	-5%	-26%
CN(C)c1ccc(N=Nc2ccccc2C(=O)OCC(=O)NCC2CCCCC2)cc1	-5%	72*	-1%	69*	-3%	8%
COc1cc(C(=O)N=c2sc3ccccc3n2C)cc(OC)c1OC	1%	7	1%	16	-3%	-7%
CCCS(=O)(=O)NC(=O)C1(C)CCN(C(=O)COc2ccc(Cl)cc2Cl)C1 (configuration not stated)	-3%	.	.	.	.	-2%
O=C(NNc1nc2cc3c(cc2s1)OCCO3)c1ccc(F)cc1	-18%	46	-2%	33*	16%	-3%
CCOC(=O)c1cc2n(n1)C(C(F)(F)F)CC(C)N2 (configuration not stated)	-1%	13	-1%	12*	4%	1%
O=[n+]1ccn([O-])c2ccccc21	-4%	.	.	.	.	.
Cc1cccc(N2CCN(C(=O)CCS(=O)(=O)c3ccc4c(c3)CC(=O)N4C)CC2C)c1 (configuration not stated)	5%	.	.	.	.	.
CCOC(=O)N1CCN(CC(=O)c2ccc(O)cc2O)CC1	1%	34	4%	7	13%	-12%
O=C(c1cccnc1)n1nc(-c2ccco2)nc1NCc1cccs1	0%	124*	0%	37*	-8%	-2%
CCOc1ccc(S(=O)(=O)NCCc2cn3ccccc3n2)cc1	8%	-19	-8%	-5	.	-8%
c1cc2c(cc1C1=NNC(=NC3CC3)SC1)OCCO2	?	-20	11µM*	-8	5%	?
SMILES	TbPYK inhibitor	Shiga inhibitor	LmPK inh	Cycloheximide cs	FBPA Giardia inh	RE007 growth inh
C=CCOC(=O)C1=C(C)NC(=S)C(C#N)(CC=C)C1c1ccccc1Cl (configuration not stated)	-7%	-9	8%	-1	-11%	-10%
COc1cc(SC)ccc1C(=O)N1CCn2c3c(c4cc(C)ccc42)CCCC31 (configuration not stated)	4%	.	.	.	.	.
COc1ccccc1CNC(=O)C1CCC(=O)N(CCCN2CCCC2=O)C1 (configuration not stated)	2%	-6	0%	-3	7%	11%
COc1ccccc1C(=O)N/N=C(\C)c1ccc(NC(=O)Cc2ccccc2)cc1	-7%	17	1%	2	.	24%
CC(=S)/C=C1\Sc2ccccc2N1C	?	-18	-3%	-2	-8%	?
Cc1ccc(-c2ccc(C3C4C=CCC(C)C4C(=O)N3Cc3ccccc3)c(F)c2)cc1 (configuration not stated)	.	3	.	7	-7%	.
COc1ccc(NCC(=O)N/N=C/C=C\c2ccccc2)cc1	5%	19*	6%	21*	?	-11%
O=C(Nc1ccc(OC(F)F)cc1)Nc1cccc(C(F)(F)F)c1	5%	-1	5%	12*	-9%	-16%
CC1CCc2c(sc3nnn(Cc4cccc(C(=O)OC(C)C)c4)c(=O)c23)C1 (configuration not stated)	2%	.	.	.	.	.
CC1=[N+](CC(=O)c2ccccc2)CCn2cccc21	-9%	58*	7%	34*	-8%	-6%
COc1ccccc1C(=O)Nc1nnc(SCC(=O)NCc2ccco2)s1	-10%	63*	1%	43*	.	19%
C/C(=N/NC(=O)c1cccs1)c1ccco1	-14%	95*	?	56*	0%	20%
Cc1ccc(NC(=O)C2(C)CCN2Cc2ccccc2OC(F)F)cc1 (configuration not stated)	0%	.	.	.	.	-12%
NC(Cc1ccc(C(F)(F)F)cc1)c1csc(Nc2ccc(C(=O)NCc3ccco3)cn2)n1 (configuration not stated)	2%	.	.	.	.	10%
Cn1cc([N+](=O)[O-])c(C(=O)Nc2ccn(C34CC5CC(CC(C5)C3)C4)n2)n1	-10%	2	-2%	15*	0%	6%
CC1Cc2ccccc2N1S(=O)(=O)c1nnc(NC(=O)c2cccc(F)c2)s1 (configuration not stated)	0%	.	.	.	.	.
Fc1cccc(Cl)c1-c1nnc2ccc3ccccc3n12	-3%	35*	5%	37*	?	-8%
Cc1ccc(Nc2nc(=O)c3cccnc3s2)cc1	11%	72*	-5%	26*	-25%	-5%
O=C(CN1C(=O)CC(c2ccccc2)=Nc2ccccc21)Nc1ccc(Br)cc1	2%	.	.	.	.	.
Cc1ccc(C)c(-c2nc3cc(N)ccc3o2)c1	-5%	28*	-9%	11	-9%	-14%
CC(=O)c1cc2c(C)c(C(=O)c3ccccc3)oc2cc1O	7%	79*	-2%	45*	7%	-6%
CCn1c(C)nc2cc(C(=O)NNC(=S)Nc3ccccc3OC)ccc21	-13%	33*	-9%	20*	7%	6%

Bioassay records deposited in PubChem BioAssay by National Center for Advancing Translational Sciences (NCATS).
